For 39 compounds, growth results are on record in PubChem BioAssay (NCI).

Where “and” joins values, the source holds several entries; their conditions need not be identical. Equal values may be shown once. About 83,000 compounds went through this panel and 20% of them were active in at least one assay; those are over-represented in the sample as a whole.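 Method: cells in 96-well plates; compound added at one concentration; 48 h incubation; percent growth measured; values under 10 scored active.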 Calls of active or inactive are those of the source.

For this assay, the system named is HL-60(TB) leukemia. In words: NCI-60 one-dose screen, 48 h (100 = growth as untreated, 0 = no growth, -100 = all killed). Particulars: 10 µM unless noted.
For `CNC(=O)c1ccc(Nc2ncc(C(F)(F)F)c(NCc3nccnc3N(C)S(C)(=O)=O)n2)cc1`, the growth was -32.1% (active).

On to `Nc1ccc(N=Nc2ccc(O)cc2)c(N)n1`, for which the growth was 37% (inactive).

For `Cc1[nH]c(=O)[nH]c(=O)c1CCSSCCc1c(C)[nH]c(=O)[nH]c1=O`, the growth was 99.5% (inactive).

As to `CC(=O)CC(=O)OC/C=C(/C)CCC=C(C)C`, the growth was 124% (inactive).

For the compound `Cc1cc(C(c2ccccc2)c2ccccc2)ccc1NS(=O)(=O)c1ccccc1`, the growth is 78.5% (inactive).

Regarding `CC(=O)OCC(=O)[C@@]1(O)[C@H](C)C[C@H]2[C@@H]3C=C(C)C4=Cc5c(cnn5-c5ccc(F)cc5)C[C@]4(C)[C@H]3[C@@H](O)C[C@@]21C`, the growth is 16.3% (inactive).

In the case of `CNC(=O)c1cc(Oc2ccc(NC(=O)Nc3ccc(Cl)c(OC(C)C)c3)c(F)c2)ccn1`, the growth was 59.6% (inactive).

For `CN1CCN(C(=O)[C@]23CCC(C)(C)C[C@@H]2C2=CC[C@@H]4[C@@]5(C)Cc6c([nH]c7ccccc67)C(C)(C)[C@@H]5CC[C@@]4(C)[C@]2(C)CC3)CC1`, the growth was 76.7% (inactive).

Take `CC(C)[C@@]12C[C@@H](OC(=O)C3CO3)[C@@](C)(O1)[C@@H]1CC[C@@H](C)[C@H]1[C@@H]2OC(=O)/C=C/c1ccccc1` (some centres undefined): the growth is 93.3% (inactive).

`CCN(CC)CCNc1ccc(C)c2sc3ccccc3c(=O)c12` (tested in a mixture with another compound): the growth was 10.1% (inactive) and 15.3% (inactive).

Take `c1ccc2c(c1)Oc1cccnc1-n1nccc1-2`: the growth was 101% (inactive).

With `O=C(c1nn(-c2ccc(Cl)cc2)cc1O)n1nc(C(F)(F)F)cc1-c1ccccc1`, the growth is -14.8% (active).

`CC(C)CCC(=O)[C@@H](C)[C@H]1[C@@H](OC2OCC(O)C(O)C2NS(C)(=O)=O)C[C@H]2[C@@H]3CC=C4C[C@@H](O)CC[C@]4(C)[C@H]3CC[C@]12C` (some centres undefined): the growth is 7.32% (active).

For `COc1cc2oc(-c3cccc(NC(=O)c4cccc(Br)c4)c3)cc(=O)c2c(OC)c1OC`, the growth is 65.5% (inactive).

As to `N#CC1=C(N)Oc2cc(N)ccc2C1c1cccnc1` (centres undefined), the growth is 96.6% (inactive).

Turning to `Cc1cccc(/C=C\C(=O)c2ccc(Cl)cc2)c1`, the growth was 90.1% (inactive) and 61.3% (inactive).

Consider `COc1ccc(/C(C)=N/NC(=O)c2ccc(S(C)(=O)=O)cc2)cc1OC`, for which the growth was 50.9% (inactive).

Turning to `O=C(Nc1nc2cc(C(=O)N3CCN(C(c4ccccc4)c4ccccc4)CC3)ccc2o1)c1ccc(NC2CCCCC2)c([N+](=O)[O-])c1`, the growth was 82% (inactive).

With `O=C(CSc1nccc(Nc2ccc(S(=O)(=O)Nc3ccccn3)cc2)n1)c1ccc(Cl)cc1`, the growth was 95.3% (inactive).

`COc1ccc(-c2cc(=O)c3c(O)cc(O)cc3o2)cc1`: the growth is 73.4% (inactive) and 103% (inactive).

For `Cn1cc(-c2csc(-c3cn(CCCN4CCCCC4)c4ccc(F)cc34)n2)c2cccnc21`, the growth was 56.3% (inactive).

`Cc1[nH]c(C(=O)Nc2ccc(C(=O)N3CCN(c4cc5c(cc4F)c(=O)c(C(=O)O)cn5C4CC4)CC3)cc2OC(C)C)c(Cl)c1Cl`: the growth is 92.7% (inactive).

With `Cc1c(-c2noc(-c3ccc([N+](=O)[O-])cc3)n2)no[n+]1[O-]`, the growth was 102% (inactive).

For the compound `CC(C)C/C=C/C=C/C(=O)N[C@@H](CC(N)=O)C(=O)N[C@@H]1C(=O)N[C@H](c2ccc(O)cc2)C(=O)N[C@H](CCCN)C(=O)N[C@H]([C@@H](C)O)C(=O)N[C@H](c2ccc(O)cc2)C(=O)N[C@H](c2ccc(O)cc2)C(=O)N[C@H]([C@H](C)O)C(=O)N[C@H](Cc2ccccc2)C(=O)N[C@H](CCCN)C(=O)N[C@H](c2ccc(O[C@H]3O[C@@H](CO)[C@@H](O)[C@@H](O)[C@H]3O[C@@H]3O[C@H](CO)[C@H](O)[C@H](O)[C@@H]3O)cc2)C(=O)N[C@H]([C@H](C)O)C(=O)N[C@H](c2ccc(O)cc2)C(=O)NCC(=O)N[C@H](CC(C)C)C(=O)N[C@H](C)C(=O)N[C@H](c2ccc(O)c(Cl)c2)C(=O)O[C@@H]1C(N)=O`, the growth is 72.1% (inactive).

Regarding `COc1c(B(O)O)cccc1-c1nc2ccc3[nH]ncc3c2c2c1CCC2`, the growth is 61.6% (inactive).

For `Cc1ncc(C(=O)Nc2ccc(CN3CCN(C)CC3)c(C(F)(F)F)c2)cc1C#Cc1cnc(NC2CC2)c2ncccc12`, the growth is 34.1% (inactive).

Take `Cc1ccc(NC(=O)NC(=O)CSc2nc3ccccc3nc2C)cc1`: the growth was 67.9% (inactive).

In the case of `Nc1nc2ncc(CCNc3ccc(C(=O)NC(CCC(=O)O)C(=O)O)cc3)nc2c(=O)[nH]1` (centres undefined), the growth was 144% (inactive).

With `CCCCCCCCCCCCCCCC(N)c1ccccc1` (centres undefined), the growth is -14.3% (active).

Consider `COC1=CC(=O)c2nc(Cl)ccc2C1=O`, for which the growth is -30.1% (active).

As to `COc1ccc(-c2nc(NC(=O)CS(=O)(=O)c3ccc(F)cc3)sc2C)cc1`, the growth was 51.6% (inactive).

For the compound `COc1cc(OCc2cccc(-c3ccc(C(O)c4nccs4)cc3)c2C)cc(OC)c1CNCCNC(C)=O` (centres undefined), the growth was 101% (inactive).

On to `Cc1c(C)c(N2C(=O)C=CC2=O)c(C)c(C)c1N1C(=O)C=CC1=O`, for which the growth is 57.5% (inactive).

With `CC(C)C[C@H](NC(=O)[C@@H](Cc1ccccc1)n1ccc(Nc2ccccc2)cc1=O)B(O)O`, the growth is -7.72% (active).

Consider `CC(C)N(Cc1ccccc1)c1c(S)ssc1=S`, for which the growth is -23.3% (active).

Regarding `N#CC1=C(N)Oc2c(sc3c(Br)cccc23)C1c1ccc(F)cc1` (centres undefined), the growth was -25.6% (active).

Turning to `NC(N)=N/N=C(/c1ccccc1)c1ccc(Cl)cc1`, the growth is 105% (inactive).

In the case of `C1CCC([PH+](C2CCCCC2)C2CCCCC2[PH+](C2CCCCC2)C2CCCCC2)CC1.[Au].[CH-]1CCCCC1C1CCCC[N-]1` (centres undefined), the growth is -29.9% (active).

Turning to `O=C1C=CC(=O)N1c1cccc(N2C(=O)C=CC2=O)c1`, the growth is 97.9% (inactive).
